In the library only some 7.9% were active in any assay of this set; here they are far more common.
PLAP act: activates human placental alkaline phosphatase; AID 696; purified PLAP enzyme, luminescent substrate read-out; stronger effect = higher value; P05187; hit rate 1.2% among 96,000; activation fold at 20 µM; in the data active means activation fold above about 2
Target sequence (P05187 whole entry, looked up): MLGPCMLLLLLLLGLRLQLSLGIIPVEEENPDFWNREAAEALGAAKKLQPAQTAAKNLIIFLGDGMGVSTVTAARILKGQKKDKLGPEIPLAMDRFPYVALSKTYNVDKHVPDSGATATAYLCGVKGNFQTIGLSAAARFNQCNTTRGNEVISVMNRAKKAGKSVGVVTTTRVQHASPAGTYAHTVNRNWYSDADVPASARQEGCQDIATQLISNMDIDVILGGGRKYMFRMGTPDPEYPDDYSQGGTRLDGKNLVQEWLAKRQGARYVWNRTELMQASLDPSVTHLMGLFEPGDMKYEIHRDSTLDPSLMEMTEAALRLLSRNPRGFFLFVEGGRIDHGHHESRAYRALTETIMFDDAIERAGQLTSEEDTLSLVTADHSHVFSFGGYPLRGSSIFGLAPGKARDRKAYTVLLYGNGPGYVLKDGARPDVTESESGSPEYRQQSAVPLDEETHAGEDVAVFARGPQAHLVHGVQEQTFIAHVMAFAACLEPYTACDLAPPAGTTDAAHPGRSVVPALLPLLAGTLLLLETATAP
M1 antagonist: antagonists of rat M1 muscarinic receptor | AID 628 | P08482 | CHO-M1 cells, Fluo-4 calcium, ACh EC80 antagonist mode; stronger effect = lower value | B-score at 10 µM | hit rate 3.4% among 64,000;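 active means calcium fluorescence response, raw or row-and-column corrected B-score, differing from the plate sample mean either way at a set confidence level, mostly lower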
M1 ag: activates the M1 muscarinic receptor | CHO-M1 cells, Fluo-4 calcium fluorescence, agonist mode; stronger effect = higher value | hit rate 3% among 64,000 | B-score at 10 µM | AID 626;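 active means fluorescence rise, raw or as B-score row- and column-corrected plate score, outside the 99.7% band of its plate's samples, either direction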
Her2 expr inh: inhibitors of human Her2 kinase expression; P04626; SKBR-3 HER2 protein level, AlphaScreen, 18-24 h; stronger effect = lower value; HER2 level % of control, % at 10 µM; hit rate 0.69% among 65,000;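 active means HER2 level under 5% of the carrier-only control; inconclusive means no clear call, values can overlap the other calls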;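 further: 100% = DMSO carrier and 0% = 500 nM PU-H71 HSP90 inhibitor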
Cav3 T inh: blocks human Cav3.2 T-type calcium channel. Cav3.2-expressing cells, Fluo-4 calcium fluorescence FDSS; stronger effect = lower value. B-score at 10 µM. hit rate 4% among 100,000. AID 449739;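 active means single-dose well whose peak fluorescence ratio is a statistical outlier from its plate by either plate-standardised score or position-corrected B-score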
M1 ag confirm: confirmation of rat M1 muscarinic receptor agonists; hit rate 19% among 1,700; shares compounds with M1 ag; fluorescence change (max-min) at 10 µM; AID 1488; CHO-M1 cells, Fluo-4 calcium fluorescence, agonist mode; actives lie on both sides;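 active means fluorescence change differs from the solvent-only DMSO control mean at a set confidence level in both duplicate runs; inconclusive means differs from solvent-only control mean in just one of two runs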;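 further: an EC20 dose of acetylcholine follows compound addition during the same imaging run; raw fluorescence intensity difference in instrument units with no normalization to controls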
M4 agonist ctr: counter-screen for M1 agonists: activity at rat M4 receptor. fluorescence change (max-min) at 10 µM. CHO M4/Gqi5 cells, Fluo-4 calcium fluorescence, agonist mode; actives lie on both sides. shares compounds with M1 ag. hit rate 9% among 1,700. AID 1741;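 active means fluorescence change differing from the plate's solvent-only control wells at 99.7% confidence in both duplicates, whether higher or lower; inconclusive means differs from solvent controls in only one of two duplicates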
* = called active by the depositor; ? = inconclusive; . = not tested or not shown.

SMILES	PLAP act	M1 antagonist	M1 ag	Her2 expr inh	Cav3 T inh	M1 ag confirm	M4 agonist ctr
O=C(NCCCN1CCCC1=O)NC12CC3CC(CC(C3)C1)C2	1.1	0.13	5.7*	113	0.0094	3	-4.4
Clc1ccc(C(c2nnnn2C2CCCC2)N2CCSCC2)cc1 (centres undefined)	1.1	1	8*	71	-2.5	-19	?
O=S(=O)(Nc1cccnc1)c1ccc(C2CCCCC2)cc1	0.9	-3.1*	7.1*	99	-1.7	12	-15
O=C1Nc2cc(S(=O)(=O)N3CCCC3)ccc2N2CCCC12 (centres undefined)	1.3	.	.	.	-2.1	.	.
Cc1ccc(/C=c2\sc3nc(-c4cccs4)nn3c2=O)o1	1	0.3	46*	68	-0.2	39	48
Cc1ccc(N2C(=O)[C@@H]3C(c4ccc(F)cc4)=NO[C@@H]3C2=O)cc1	1	-0.37	6.6*	110	-0.56	?	-35
OC(COc1ccccc1Cl)CN1CCN(CC(O)COc2ccccc2Cl)CC1 (centres undefined)	1.5	-0.49	5.2*	117	-2.2	-13	?
O=C(Nc1nc2nc(-c3ccccc3)cc(-c3ccccc3)n2n1)c1ccco1	1.3	0.021	3.8*	76	-1.1	-24*	-57
CCC(=O)c1cc(F)c(N2CCN(C(=O)Cc3ccccc3)CC2)cc1C	1.6	-1.2*	2.7*	96	0.51	2.7	-26
COc1ccc(OC)c(CCNC(=O)Cn2sc3nc(C)cc(C)c3c2=O)c1	1	-0.49	8*	90	0.18	?	-28
CCn1c(SCC(=O)N2CCCc3ccccc32)nc2ccccc2c1=O	1.8	0.44	3.1*	121	-6.9*	-6.2	-47
O=C(CS(=O)(=O)Cc1ccccc1)Nc1nc2c(s1)CCCC2	1.2	0.33	-1.5	110	-1.1	.	.
CCNC(=O)C1CC(=O)OC12CCCCC2 (centres undefined)	0.9	.	.	.	0.61	.	.
Cc1ccc(CSc2nc3c(c(=O)[nH]2)CCC3)cc1	1.1	0.68	2.3*	.	-0.46	28	-5.3
O=C(Cn1ncc2c1-c1ccccc1OC2)N1CCN(Cc2ccc3c(c2)OCO3)CC1	1.6	-0.17	0.85	92	1.4	.	.
Cc1cc(S(=O)(=O)NCC(=O)O)ccc1F	0.9	0.24	5*	99	-0.26	-12	-17
c1ccc(CSc2nnnn2-c2ccc3c(c2)OCCO3)nc1	0.9	0.22	6.7*	93	1.5	-9.7	-24
O=C(Nc1ccccc1C(=O)NC(Cc1c[nH]c2ccccc12)C(=O)O)c1ccco1 (centres undefined)	1.5	0.013	-2.6*	88	.	-28*	-67
O=C(N1CCCC1)C12CCC3CC(CC(C3)C1)C2	0.8	.	.	.	1.1	.	.
CCn1c(SCC(=O)NCc2ccccc2)nc2c(c1=O)SC(C)C2 (centres undefined)	1	.	.	.	0.76	.	.
Cn1c(C(=O)NC2CCCCC2)cc2c(=O)n(C)c3ccccc3c21	1.2	0.17	3.8*	49	0.34	?	?
CCOC(=O)c1[nH]c2cc(OC)c(OC)cc2c1NC(=O)C(C)N1CCN(Cc2ccccc2)CC1 (centres undefined)	1.6	-4.3*	3.8*	101	-1.1	?	-31
Cc1cc(C)nc(NS(=O)(=O)c2ccccc2)n1	1	0.022	-0.0034	95	-0.15	.	.
O=C(Nc1cccc(Cl)c1)N(CCN1CCOCC1)Cc1ccccc1F	1.3	.	.	.	-0.46	.	.
c1cncc(-c2nc3ccccc3[nH]2)c1	0.9	.	.	.	0.047	.	.
Oc1ccc2cccnc2c1	0.7	-0.007	15*	174	-1.1	112*	46
CC(=O)Nc1nc2n(n1)C(c1ccccc1)C=C(c1ccccc1)N2 (centres undefined)	2.1*	0.27	20*	106	-0.037	132*	97
CC1CCC(NC(=O)c2cc3c(=O)n(C)c4ccccc4c3n2C)CC1 (centres undefined)	1.4	-0.19	3.7*	99	-0.089	-7.6	-17
Cn1c(=O)cc(SCC(=O)NCCN2CCN(c3ccccc3F)CC2)c2cc(Cl)ccc21	1.4	-1	0.39	113	-0.3	.	.
COC(=O)c1sccc1NS(=O)(=O)c1ccc(OC)cc1	1.1	.	.	57	-0.46	.	.

Compound activity deposited in PubChem BioAssay by several laboratories.
